From PubChem BioAssay (EPA / NIEHS)
Several values for one entry are separate records, joined by “and”; a condition that tells them apart may be missing. Identical values can stand only once. Where a structure was tested more than once in an assay, its records may differ in their call. Activity calls are given as the source filed them. The calls were made as follows: active = hit-call score of the fitted dose curve at least 0.9, where 1 is the maximum; inactive = score below 0.9.

Tests used:
[1] = read-out: Plasminogen activator inhibitor-1 (PAI1), SERPINE1 (gene 5054); assay: BSK_MyoF_PAI1: BioMAP Diversity Plus: MyoF Assay for Plasminogen activator inhibitor-1 (PAI1) Biomarker Activity (AID 2284256); settings: primary human lung fibroblasts;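 as to outcome: PAI-1 protein level measured by ELISA in fibroblast cultures; PAI-1 read 24 h after compound addition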
How it was run: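 ELISA read-out of PAI-1 from primary human lung fibroblast cultures 24 h after dosing; gain-of-signal fit versus DMSO control.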

[2] = read-out: Interleukin-8 (IL8), CXCL8 (gene 3576); assay: BSK_MyoF_IL8: BioMAP Diversity Plus: MyoF Assay for Interleukin-8 (IL8) Biomarker Activity (AID 2284261); settings: primary human lung fibroblasts
How it was run: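 ELISA read-out of IL-8 from primary human lung fibroblasts, 24 h post-dose; positive-direction curve fitting relative to DMSO vehicle baseline.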

CD69, CD69 (gene 969) = assay: BSK_IMphg_CD69: BioMAP Diversity Plus: IMphg Assay for CD69 Biomarker Activity (AID 2284257); settings: primary human endothelial cells with macrophages
How it was run: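 Human venular endothelial cells co-cultured with macrophages; CD69 quantified by ELISA 24 h after compound addition. Activity fitted in the positive direction relative to DMSO baseline; cytotoxicity tracked in parallel cultures via SRB total-protein staining.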

[3] = read-out: Eotaxin 3, CCL26 (gene 10344); assay: BSK_BF4T_Eotaxin3: BioMAP Diversity Plus: BF4T Assay for Eotaxin 3 Biomarker Activity (AID 2284258); settings: primary human bronchial epithelial cells with fibroblasts
How it was run: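 Co-culture of human bronchial epithelial cells and dermal fibroblasts, exposed to chemicals for 24 h versus DMSO. Eotaxin-3 quantified by ELISA; cytotoxicity checked in parallel cultures by sulforhodamine B total-protein staining.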

[4] = read-out: Monocyte Chemoattractant Protein-1 (MCP1), CCL2 (gene 6347); assay: BSK_BF4T_MCP1: BioMAP Diversity Plus: BF4T Assay for Monocyte Chemoattractant Protein-1 (MCP1) Biomarker Activity (AID 2284259); settings: primary human bronchial epithelial cells with fibroblasts
How it was run: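 Co-culture of bronchial epithelial cells and dermal fibroblasts dosed with chemical; MCP-1 measured by ELISA 24 h later. Activity fitted in positive direction versus DMSO; cytotoxicity checked by SRB staining in parallel cultures.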

[5] = read-out: Intercellular Adhesion Molecule 1 (ICAM1), ICAM1 (gene 3383); assay: BSK_BF4T_ICAM1: BioMAP Diversity Plus: BF4T Assay for Intercellular Adhesion Molecule 1 (ICAM1) Biomarker Activity (AID 2284260); settings: primary human bronchial epithelial cells with fibroblasts
How it was run: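 Co-culture of human bronchial epithelial cells and dermal fibroblasts exposed 24 h to chemical; cell-surface ICAM-1 quantified by ELISA. Parallel SRB total-protein staining assessed cytotoxicity; activity fitted relative to DMSO.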

CD90, THY1 (gene 7070) = assay: BSK_BF4T_CD90: BioMAP Diversity Plus: BF4T Assay for CD90 Biomarker Activity (AID 2284262); settings: primary human bronchial epithelial cells with fibroblasts
How it was run: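 Co-culture of human bronchial epithelial cells and dermal fibroblasts, 24 h compound exposure. Cell-surface CD90 measured by ELISA relative to DMSO; parallel SRB total-protein staining for cytotoxicity.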

[6] = read-out: Interleukin-8 (IL8), CXCL8 (gene 3576); assay: BSK_BF4T_IL8: BioMAP Diversity Plus: BF4T Assay for Interleukin-8 (IL8) Biomarker Activity (AID 2284263); settings: primary human bronchial epithelial cells with fibroblasts
How it was run: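 Human bronchial epithelial cells with dermal fibroblasts co-culture; IL-8 measured by ELISA 24 hours after dosing, fitted vs DMSO. Cytotoxicity tracked in parallel cultures by SRB total-protein staining.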

[7] = read-out: Interleukin-1 alpha (IL1a), IL1A (gene 3552); assay: BSK_BF4T_IL1a: BioMAP Diversity Plus: BF4T Assay for Interleukin-1 alpha (IL1a) Biomarker Activity (AID 2284264); settings: primary human bronchial epithelial cells with fibroblasts
How it was run: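 Human bronchial epithelial cells co-cultured with dermal fibroblasts, dosed and read at 24 h. Secreted/surface IL-1α quantified by ELISA; gain-of-signal fitted relative to DMSO baseline. Parallel SRB total-protein staining tracked cytotoxicity.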

What does the source list for `Nc1ccc([N+](=O)[O-])cc1O`?
outcome [1]: inactive; outcome [2]: inactive

What does the source list for `O=C(O)C(F)(F)C(F)(F)C(F)(F)C(F)(F)C(F)(F)C(F)(F)C(F)(F)C(F)(F)Cl`?
AC50 (CD69, CD69 (gene 969)): 41.5 µM (active) and 30 µM (active); AC50 [3]: 8.26 µM (active) and 1.05 µM (active); AC50 [4]: 40.4 µM (active) and 45.9 µM (active); AC50 [5]: 41.4 µM (active) and 40 µM (active); outcome [2]: inactive; AC50 (CD90, THY1 (gene 7070)): 30 µM (active); outcome (CD90, THY1 (gene 7070)): inactive; AC50 [6]: 51.9 µM (active) and 50.3 µM (active); AC50 [7]: 45.2 µM (active) and 44 µM (active)

How did the AC50 [1] turn out when `Oc1ccc(Nc2ccccc2)cc1` was run?
The AC50 was 7.66 µM (active).

What about the AC50 [2] of the same compound?
Its AC50 is 3.97 µM (active).

`CCCCCCC(C)OC(=O)CCCCC(=O)OC(C)CCCCCC` (stereo not given) was tested. Which outcome [1] did it give?
The outcome was “inactive”.

What about the outcome [2] of the same compound?
The outcome was “inactive”.

Which results are given for `FC(F)(F)C(F)(F)C(F)(F)C(F)(F)C(F)(F)C(F)(F)CCS`?
outcome (CD69, CD69 (gene 969)): inactive; outcome [3]: inactive; outcome [4]: inactive; outcome [5]: inactive; outcome [2]: inactive; outcome (CD90, THY1 (gene 7070)): inactive; outcome [6]: inactive; AC50 [7]: 10.9 µM (active); outcome [7]: inactive

How did the outcome [2] turn out when `CCc1c(Br)c(Br)c(Br)c(Br)c1Br` was run?
The outcome was “inactive”.

How did the outcome [2] turn out when `CCCCCCCOC(=O)c1ccccc1C(=O)OCCCCCCC` was run?
Its outcome is “inactive”.

How did the outcome (CD69, CD69 (gene 969)) turn out when `OCC(F)(F)C(F)(F)C(F)(F)C(F)(F)C(F)(F)C(F)(F)F` was run?
The outcome was “inactive”.

And the outcome [3]?
The outcome was “inactive”.

What about the outcome [4] of the same compound?
The outcome was “inactive”.

What about the outcome [5] of the same compound?
The outcome was “inactive”.

And the outcome [2]?
The outcome was “inactive”.

And the outcome (CD90, THY1 (gene 7070))?
The outcome was “inactive”.

What about the outcome [6] of the same compound?
The outcome was “inactive”.

And the outcome [7]?
The outcome was “inactive”.

With `CCN(CC)c1ccc2c(C)cc(=O)oc2c1` as the compound, how does the outcome [2] read?
The outcome was “inactive”.

For `O=C(O)C(F)(F)C(F)(F)C(F)(F)C(F)(F)F`, which outcome (CD69, CD69 (gene 969)) is on record?
Its outcome is “inactive”.

What about the outcome [3] of the same compound?
Its outcome is “inactive”.

What about the outcome [4] of the same compound?
Its outcome is “inactive”.

And the outcome [5]?
The outcome was “inactive”.

What about the outcome [2] of the same compound?
The outcome was “inactive”.

What about the outcome (CD90, THY1 (gene 7070)) of the same compound?
Its outcome is “inactive”.

And the outcome [6]?
The outcome was “inactive”.

What about the outcome [7] of the same compound?
The outcome was “inactive”.

How did the outcome [2] turn out when `CCCCNc1ccccc1` was run?
The outcome was “inactive”.

Which results are given for `CCc1ccc(C(c2ccc(CC)cc2)C(Cl)Cl)cc1`?
AC50 [1]: 31.1 µM (active); AC50 [2]: 7.95 µM (active)

What does the source list for `FC(F)(F)C(F)(F)C(F)(F)CI`?
outcome (CD69, CD69 (gene 969)): inactive; outcome [3]: inactive; outcome [4]: inactive; outcome [5]: inactive; outcome [2]: inactive; outcome (CD90, THY1 (gene 7070)): inactive; outcome [6]: inactive; outcome [7]: inactive

Which outcome (CD69, CD69 (gene 969)) does the source give for `COC(=O)CCC(F)(F)C(F)(F)C(F)(F)C(F)(F)F` here?
The outcome was “inactive”.

And the outcome [3]?
The outcome was “inactive”.

What about the outcome [4] of the same compound?
Its outcome is “inactive”.

And the outcome [5]?
Its outcome is “inactive”.

And the outcome [2]?
The outcome was “inactive”.

What about the outcome (CD90, THY1 (gene 7070)) of the same compound?
The outcome was “inactive”.

And the outcome [6]?
The outcome was “inactive”.

And the outcome [7]?
The outcome was “inactive”.

`C=C(C)C(=O)OCC(F)(F)C(F)(F)C(F)(F)F` was tested. Which outcome (CD69, CD69 (gene 969)) did it give?
The outcome was “inactive”.

And the outcome [3]?
Its outcome is “inactive”.

And the outcome [4]?
The outcome was “inactive”.

What about the outcome [5] of the same compound?
Its outcome is “inactive”.

What about the outcome [2] of the same compound?
Its outcome is “inactive”.

What about the outcome (CD90, THY1 (gene 7070)) of the same compound?
The outcome was “inactive”.

What about the outcome [6] of the same compound?
Its outcome is “inactive”.

What about the outcome [7] of the same compound?
The outcome was “inactive”.

For `CC(=O)Nc1ccc(N=Nc2cc(C)ccc2O)cc1`, which outcome [2] is on record?
Its outcome is “inactive”.

`CO[Si](OC)(c1ccccc1)c1ccccc1` was tested. Which outcome [2] did it give?
Its outcome is “inactive”.

How did the outcome [2] turn out when `CCCCOCCOCCOC(=O)CCCCC(=O)OCCOCCOCCCC` was run?
Its outcome is “inactive”.

Which AC50 [2] does the source give for `O[Si](c1ccccc1)(c1ccccc1)c1ccccc1` here?
The AC50 was 8.82 µM (active).

For `OCCCC(F)(F)C(F)(F)C(F)(F)C(F)(F)C(F)(F)C(F)(F)C(F)(F)F`, which AC50 (CD69, CD69 (gene 969)) is on record?
The AC50 was 50 µM (active).

And the outcome (CD69, CD69 (gene 969))?
The outcome was “inactive”.

And the AC50 [3]?
The AC50 was 52.3 µM (active).

And the outcome [3]?
The outcome was “inactive”.

And the AC50 [4]?
The AC50 was 38.4 µM (active) and 43.2 µM (active).

And the AC50 [5]?
Its AC50 is 23.7 µM (active) and 34 µM (active).

And the AC50 [2]?
Its AC50 is 58.5 µM (active).

What about the outcome [2] of the same compound?
The outcome was “inactive”.

What about the AC50 (CD90, THY1 (gene 7070)) of the same compound?
The AC50 was 30 µM (active) and 21.3 µM (active).

What about the AC50 [6] of the same compound?
The AC50 was 40.5 µM (active) and 45.3 µM (active).

And the AC50 [7]?
Its AC50 is 51.6 µM (active) and 55.4 µM (active).
